# Reference: PubChem BioAssay
# Values without a mark were called inactive. Active and inactive are the calls of the source.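 The calls were made as follows: active = thallium flux through the channel raised or lowered by more than 3 SD from vehicle-only wells, actives on both sides; inactive = the rest.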
# How the values were obtained:
# Test in all cases: modulators of BK channel variants, profiling panel, selectivity assay, cell-based, U2OS BacMam, thallium flux, beta subunits (AID 1259406);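 also: initial slope of Thallos dye fluorescence rise after thallium is added; log ratio against the mean of 0.3% DMSO vehicle wells on the same plate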
# [1] = system: F380Y; conditions: at 30 µM
# [2] = system: F380Y/beta1; conditions: at 30 µM
# [3] = system: F380Y/beta2Delta; conditions: at 30 µM
# [4] = system: F380Y/beta4; conditions: at 30 µM
# [5] = target: Calcium-activated potassium channel subunit alpha-1 (Homo sapiens) + Leucine-rich repeat-containing protein 26 (Homo sapiens) (UniProt Q12791+Q2I0M4); conditions: F380Y/Slo1WT/gamma1, at 30 µM
# Sequence of Calcium-activated potassium channel subunit alpha-1 (Homo sapiens) + Leucine-rich repeat-containing protein 26 (Homo sapiens) (Q2I0M4 whole entry, looked up, one chain of several): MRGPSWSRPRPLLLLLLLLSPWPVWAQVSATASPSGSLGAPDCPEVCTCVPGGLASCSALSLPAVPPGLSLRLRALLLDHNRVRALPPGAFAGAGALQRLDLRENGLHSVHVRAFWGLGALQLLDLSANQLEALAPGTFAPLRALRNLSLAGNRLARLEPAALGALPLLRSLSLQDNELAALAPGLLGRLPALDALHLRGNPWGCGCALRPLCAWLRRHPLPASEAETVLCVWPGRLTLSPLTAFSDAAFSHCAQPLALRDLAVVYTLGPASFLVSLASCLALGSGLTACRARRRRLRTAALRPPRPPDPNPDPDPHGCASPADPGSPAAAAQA
# [6] = system: R275C; conditions: at 30 µM
# [7] = system: R275C/beta1; conditions: at 30 µM
# [8] = system: R275C/beta2Delta; conditions: at 30 µM
# [9] = system: R275C/beta4; conditions: at 30 µM
# [10] = system: R275C/Slo1WT/beta2; conditions: at 30 µM
SMILES,log fold change Tl+ flux [1],log fold change Tl+ flux [2],log fold change Tl+ flux [3],log fold change Tl+ flux [4],log fold change Tl+ flux [5],log fold change Tl+ flux [6],log fold change Tl+ flux [7],log fold change Tl+ flux [8],log fold change Tl+ flux [9],log fold change Tl+ flux [10]
Cc1[nH]n(-c2c(Cl)cc(C(F)(F)F)cc2Cl)c(=O)c1N=Nc1ccccc1,0.0138,0.00301,0.00886,0.0101,-0.0146,-0.0246,0.00755,0.0171,-0.0209,-0.029
CCOC(=O)Cn1c(=O)ccc2c(C)cc(C)nc21,0.0287,-0.0128,0.0236,-0.0078,0.0102,-0.00247,-0.0331,0.00136,0.00241,-0.00135
Fc1ccc(CCc2ccc(F)cc2)cc1,-9.9e-05,-0.0289,0.0449,0.0131,0.0118,0.0179,0.0162,0.0454,0.0168,-0.0303
O=c1c(Cl)c(N2CCOCC2)cnn1-c1cnc2ccccc2n1,-0.0015,0.00611,0.0635,0.0417,0.0667,0.00311,-0.0364,0.032,-0.0173,0.0145
O=c1[nH]cnc2scc(-c3cccs3)c12,-0.0452,-0.0118,0.0191,0.0165,-0.0657,-0.0434,0.00866,-0.0381,0.0239,-0.0542
CN(Cc1nnc(-c2ccc3ccccc3c2)o1)c1nnc(C(F)(F)F)s1,0.00202,0.0221,0.0123,-0.0118,-0.0041,4.3e-05,-0.0299,-0.000282,-0.0251,0.0181
O=S(=O)(c1ccc(-c2cc(C(F)(F)F)on2)s1)N1CCc2c([nH]c3ccc(F)cc23)C1,0.0233,0.0471,0.0355,0.0473,0.0308,0.0283,-0.0189,0.0168,-0.00429,0.00527
O=C1C(=Cc2cc(-c3ccccc3)c(C(F)(F)F)s2)CSc2ccc(Cl)cc21,0.00549,0.0168,0.0287,-0.022,-0.0261,-0.00201,-0.0099,-0.0048,0.0191,0.0572
Clc1cc(Cl)cc(Nc2ncnc(-n3cccc3)n2)c1,0.0686,0.0545,0.0354,0.0368,0.0181,0.00673,0.00955,0.0395,-0.0107,-0.0692
O=C(NC(=O)c1ccccc1Oc1ccc(Cl)cc1Cl)Nc1cc(Cl)cc(Cl)c1,0.0204,0.0216,-0.00408,-0.00832,0.0199,0.0363,-0.0332,0.00447,0.0362,-0.00947
CC(=O)C(=CN(C)C)Sc1ccc(Cl)cc1,0.0299,-0.000152,0.00502,0.000556,0.0115,0.0269,0.0366,0.0244,0.0484,-0.0118
COC(=O)C=C1NCC(O)CNC1=O (stereo not given),-0.00633,-0.0361,0.00999,-0.025,-0.0336,0.0119,-0.0456,0.0117,-2.9e-05,0.0313
Oc1c(Cl)c(Cl)c(Cl)c2ccccc12,0.503 (active),0.627 (active),0.473 (active),0.484 (active),0.395 (active),0.519 (active),0.527 (active),0.304 (active),0.702 (active),0.141 (active)
Cc1cc(S(=O)(=O)c2ccc(Cl)cc2)sc1C(=O)NCC(O)c1ccccc1 (stereo not given),0.0511,0.0134,0.000794,0.0168,-0.0326,-0.0286,0.095,0.0132,0.0561,-0.00987
CSc1nc(C)nc(Sc2cccc(C(F)(F)F)c2)c1C#N,-0.0573,0.0287,0.00499,0.0691,0.0378,-0.0292,-0.00668,-0.023,0.00747,0.00901
CC(=O)OCC(=O)C1(O)C(C)CC2C3CCC4CC(=O)C=CC4(C)C3C(O)CC21C (stereo not given),0.0723,-0.0034,-0.017,0.0362,-0.00155,0.00844,0.0348,0.0375,0.0527,0.00132
Cn1c(C(F)(F)F)nnc1S(=O)(=O)Cc1ccc(-c2csnn2)cc1,0.0645,0.0098,0.0485,0.114 (active),0.00754,0.0229,-0.0587,0.0374,-0.0154,-0.0301
CS(=O)(=O)Nc1ccc(N2CCN(c3ccc(C(F)(F)F)cn3)CC2)nc1,0.0216,0.0253,0.0364,0.0379,0.0373,0.0255,0.0101,0.0279,0.0149,0.0171
COC(=O)c1cc(C)nc(Sc2n[nH]c(-c3cc(Cl)cc(Cl)c3)n2)n1,-0.0391,0.0897 (active),0.0312,0.046,0.044,0.00719,0.0447,0.0581,0.0071,0.059
O=C(NC(=O)C12CC3CC(CC(C3)C1)C2)Nc1ccc(Cl)cc1,0.00432,-0.0267,-0.0384,-0.0415,0.0168,-0.00652,-0.0129,-0.0163,0.0337,-0.0195
COC(=O)CC1(C(=O)OC)Oc2ccc(Br)cc2C(=O)N1c1cccc(Cl)c1Cl (stereo not given),-0.195 (active),0.188 (active),-0.0998,-0.677 (active),-0.246 (active),-0.108 (active),0.102,0.0176,-0.204 (active),-0.0135
Cc1c(C(=O)CSc2n[nH]c(=O)n2C(C)c2ccccc2)sc2ccc(Cl)cc12 (stereo not given),0.0243,0.0267,0.0136,-0.00607,0.0185,0.0226,0.0417,0.0219,0.0303,-0.0119

SMILES,log fold change Tl+ flux [1],log fold change Tl+ flux [2],log fold change Tl+ flux [3],log fold change Tl+ flux [4],log fold change Tl+ flux [5],log fold change Tl+ flux [6],log fold change Tl+ flux [7],log fold change Tl+ flux [8],log fold change Tl+ flux [9],log fold change Tl+ flux [10]
COc1ccccc1NC(=S)NNC(=O)CSc1ccccc1[N+](=O)[O-],0.0388,0.0156,0.0403,0.0916,0.0332,-0.0193,0.0469,0.064,0.00382,-0.0222
NC(Cc1ccc(OCc2ncc(C(F)(F)F)cc2Cl)cc1)=NOC(=O)c1ccccc1,0.0193,-0.00621,0.00968,-0.0023,-0.00749,0.0533,0.0113,0.000291,0.00465,0.0382
CCOC(=O)CN(C=NC#N)c1ccc(OC)cc1,-0.0235,0.0113,-0.0114,0.0329,0.0663,0.0146,-0.0574,-0.0152,-0.00948,0.0303
N#Cc1ccc(NCCc2ccccn2)c([N+](=O)[O-])c1,0.00452,-0.0335,-0.0123,-0.0514,-0.00295,-0.00307,-0.0352,-0.049,0.0115,0.0168
Cn1c(Sc2cnc(=S)[nH]c2-c2ccc(Cl)cc2)nnc1C(F)(F)F,0.000803,0.0224,0.000625,-0.0336,0.0434,-0.0138,-0.00364,-0.0183,0.0272,0.0806
CCOC(=O)c1ccc(NC(=O)CCC(=O)O)cc1,-0.0468,-0.00176,-0.0505,0.0259,0.0113,-0.00978,-0.00901,-0.0108,-0.0046,0.0242
CC1(C)CC(=O)N(c2cc(Cl)cc(Cl)c2)C(=O)C1,0.0251,0.0345,0.0195,-0.021,-0.00455,-0.0193,0.025,0.032,-0.0103,-0.0488
N#CC(NCc1ccccc1Cl)=C(C#N)NCc1c(F)cccc1Cl,-0.0652,-0.0209,-0.0204,-0.171 (active),-0.129 (active),-0.2 (active),-0.262 (active),-0.0733,-0.185 (active),0.00197
Cc1cc(NC(=S)N2CCCCCC2)ccc1Br,-0.0478,0.0387,-0.0137,-0.0575,-0.0699,0.0117,-0.00715,-0.0104,0.081 (active),-0.00913
Cc1noc(C)c1C(=O)Sc1nccc(C(F)(F)F)n1,-0.0193,0.00713,-0.00114,0.0508,-0.00072,0.00122,0.0433,-0.013,0.0297,-0.0512
CC1(C)CC(=O)C=C(NCCCCCCCCNC2=CC(=O)CC(C)(C)C2)C1,0.000907,0.0262,0.0043,0.0246,-0.0867,-0.0564,-0.0828,-0.0562,-0.0723,-0.149 (active)
O=C(CSCc1csc2ccccc12)NCc1ccc2c(c1)OCO2,-0.00508,-0.0221,-0.0281,-0.0396,-0.13 (active),-0.0377,-0.0155,-0.0321,-0.0151,-0.0571
CCOC(=O)NN=C(C)C(C)=NNC(=O)OCC,-0.0316,-0.0656,-0.0255,-0.0305,-0.00664,-0.0333,-0.0653,-0.00622,-0.0094,0.0167
O=c1[nH]nc(N2CCSCC2)[nH]1,0.00841,0.0329,-0.0177,0.0123,-0.0239,0.0133,0.000508,-0.00725,0.0241,0.014
O=C(NCC1CC1)c1ccccc1NS(=O)(=O)c1cccc2nonc12,0.0757,0.0238,0.0491,0.0071,-0.00954,1.3e-05,0.0417,0.0268,0.0533,0.0216
CCOC(=O)C1CCCN(C(=O)Nc2c(-c3ccccc3)noc2C)C1 (stereo not given),0.0297,-0.0223,-0.00149,0.0159,0.00293,-0.0483,-0.0144,-0.0161,-0.0185,0.00733
Cc1cc(Nc2ccc(F)cc2F)nc(SCc2c(Cl)cccc2Cl)n1,-0.0282,-0.0344,-0.0422,-0.123 (active),-0.039,-0.0547,-0.0316,-0.000965,-0.0113,-0.0702
O=C(CN1CCOCC1)Nc1ccccc1Sc1nccc(C(F)(F)F)n1,0.0122,-0.00692,-0.0219,-0.00275,0.0522,-0.0101,-0.0285,-0.0136,0.0162,0.0195
COc1ccc(Oc2ccc([N+](=O)[O-])cc2C2=NC(=CN(C)C)C(=O)O2)cc1,-0.0336,-0.0257,-0.0604,-0.00321,-0.0547,-0.0108,-0.015,-0.0321,-0.00628,-0.0407
Cc1nn(-c2ccccc2)nc1CNC(=O)COc1ccccc1,-0.0388,-0.0688,-0.0499,-0.0891,-0.0325,-0.00552,-0.0187,0.0169,-0.0424,0.0189
N#CC(=Cc1cccs1)C(N)=O,0.0135,0.00229,0.0332,-0.0391,-0.00699,0.00755,-0.00113,0.0185,0.00837,-0.0032
